Shown are actives, neighbours in structure and some others; about 9.2% of the full set was active somewhere.
KDM4E inh: inhibitors of human JMJD2E histone demethylase; B2RXH2; AID 2147; JMJD2E catalytic domain, FDH-coupled NADH fluorescence (FDH is formaldehyde dehydrogenase); 1.6% of 230,000 active; Potency, µM (doses to about 57.1 µM), usual class: inhibitors; further: nearly all actives have a fitted effect of over 50% in size
Target sequence (B2RXH2 1-337 limits assumed): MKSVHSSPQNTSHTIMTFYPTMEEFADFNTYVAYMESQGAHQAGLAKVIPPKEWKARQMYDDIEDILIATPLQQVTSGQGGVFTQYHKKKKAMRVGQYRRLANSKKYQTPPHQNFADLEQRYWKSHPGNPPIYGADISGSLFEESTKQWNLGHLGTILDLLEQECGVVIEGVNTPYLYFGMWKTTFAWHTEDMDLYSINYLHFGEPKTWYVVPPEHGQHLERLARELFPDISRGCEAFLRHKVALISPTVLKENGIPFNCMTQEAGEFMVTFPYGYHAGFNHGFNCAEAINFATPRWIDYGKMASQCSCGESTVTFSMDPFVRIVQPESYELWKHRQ
HttQ103 aggreg: mutant huntingtin aggregation inhibition | AID 1688 | PC12 HttQ103-GFP aggregates, Acumen cytometry, 40 h | Potency, µM (titrated, usually from 46.1 µM), most hits filed as inhibitors | 1.1% of 220,000 active; active means well fitted curve in the direction sought with a large enough effect; inconclusive means small, poorly fitted or top-dose-only effect, or another doubt; inactive means no such curve, though single readings can be large; an effect the other way counts as inactive or inconclusive; further: nearly all actives have a fitted effect of over 60% in size
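PC12 cells with ecdysone-inducible HTT exon1 Q103-GFP, induced by 100 nM tebufenozide, given compounds in a concentration series. GFP aggregates (1–25 um, 6 SD above background) counted in lysates by laser-scanning cytometry, 488 nm excitation.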
ALDH1A1 block: inhibitors of human aldehyde dehydrogenase 1A1; P00352; Purified ALDH1A1, NADH fluorescence, propionaldehyde substrate; Potency, µM (highest dose often 75.3 µM), usual class: inhibitors; 7.3% of 220,000 active; AID 1030
LMNA splice mod: changes lamin A minigene splicing in HeLa cells. HeLa LMNA splicing GFP/RFP minigene ratio, 48 h. Potency, µM (doses to about 46.1 µM), usual class: inhibitors. 0.01% of 200,000 active. AID 1487; active means well fitted inhibition curve with a large enough effect in the signal ratio, with a control signal flat, not every such curve was filed as active; inconclusive means small, poorly fitted or top-dose-only effect, or effect the other way, or a change in a side signal; the % refers to the signal ratio
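S3 HeLa cells stably expressing lamin A-EGFP splicing minigene plus DsRed2, 600 cells/well, 48 h compound exposure at 37C. Laser-scanning cytometry; analysed as GFP (500-530 nm)/RFP (575-640 nm) total intensity ratio; 0.5% DMSO vehicle.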
HTT cytoprotect: cytoprotection in Huntington HTT-Q103 PC12 cell model. Potency, µM (titrated, usually from 56.4 µM), hits mostly activators. 0.14% of 230,000 active. AID 1471. PC12 HTT-Q103 induced, cytoprotection, ATP luminescence, 40 h; active means well fitted curve in the direction sought with a large enough effect; inconclusive means small, poorly fitted or top-dose-only effect, or another doubt; inactive means no such curve, though single readings can be large; an effect the other way counts as inactive or inconclusive; further: nearly all actives have a fitted effect of over 45% in size
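Compounds were screened for protection of PC12 cells against cell death after tebufenozide induction (100 nM final) of mutant Huntingtin exon 1 (Q103) fused to GFP.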
HPGD block: blocks human HPGD enzyme activity | P15428 | purified HPGD, NADH fluorescence kinetic, PGE2 substrate | Potency, µM, usual class: inhibitors | 4.3% of 150,000 active
Target sequence (P15428 whole entry, looked up): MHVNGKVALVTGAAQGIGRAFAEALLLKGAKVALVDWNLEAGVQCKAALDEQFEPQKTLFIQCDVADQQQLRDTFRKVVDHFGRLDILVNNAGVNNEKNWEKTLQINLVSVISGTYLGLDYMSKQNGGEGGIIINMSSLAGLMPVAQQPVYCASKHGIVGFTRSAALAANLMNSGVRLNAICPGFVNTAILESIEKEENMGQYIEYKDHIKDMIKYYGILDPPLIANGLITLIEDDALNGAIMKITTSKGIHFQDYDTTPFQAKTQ
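NADH formation kinetics: reaction with 30 uM PGE2 and 1 mM NAD+ (final), 20 nM enzyme, Tris-HCl pH 8 with Tween 20, after 15 min compound preincubation at room temperature. Fluorescence change, last versus first of five reads.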
Each line names hits and unclear results; the compound was inactive in the other large screens. Unless noted, the call rests on the fitted dose curve; in most records, active means well fitted inhibition curve with a large enough effect (not every such curve was filed as active); inconclusive means small, poorly fitted or top-dose-only effect, or another doubt; inactive means no such curve, though single readings can be large or run the other way.

Cc1ccccc1C(=O)NC(=S)Nc1sc2c(c1C#N)CCCC2	ALDH1A1 block 6.3µM, LMNA splice mod inconclusive
CCOc1cccc(CNc2ccc(O)cc2)c1OCc1ccccc1Cl	ALDH1A1 block inconclusive
COc1ccc(N(CC(=O)Nc2ccc3c(c2)OCCO3)S(=O)(=O)c2cccnc2)cc1	ALDH1A1 block 14.1µM
COc1ccc2c(c1)OCC(Cc1ccc(OC)c(O)c1)C2=O (stereo unspecified)	HPGD block inconclusive (no result: HttQ103 aggreg, LMNA splice mod)
C=CCN1C(=O)C(CC(=O)NCC)SC1=Nc1ccc(S(N)(=O)=O)cc1 (stereo unspecified)	none
CCc1ccccc1NS(=O)(=O)c1ccc(-c2coc(C)n2)cc1	none (no result: KDM4E inh, HttQ103 aggreg, ALDH1A1 block, HTT cytoprotect, HPGD block)
COc1cc(O)oc1C=Nc1ccc(Cl)cc1	ALDH1A1 block inconclusive
COc1ccc(Cl)cc1NC(=O)CCc1ccccc1	none
O=C(NCc1ccccc1)c1ccc(CS(=O)(=O)Cc2ccccc2F)o1	ALDH1A1 block 13µM (no result: LMNA splice mod, HPGD block)
CCN(CC)C(=O)c1sc(NC(=O)c2ccc3c(c2)OCO3)c(C#N)c1C	ALDH1A1 block inconclusive, HPGD block 6.31µM
CNC(=O)[C@]1(C)C[C@H]1[C@H](NC(=O)[C@]1(C)C[C@H]1[C@H](NC(=O)[C@]1(C)C[C@H]1[C@H](NC(=O)[C@]1(C)C[C@H]1[C@H](NC(=O)OCc1ccccc1)c1ccccc1)c1ccccc1)c1ccccc1)c1ccccc1	none (no result: HttQ103 aggreg, LMNA splice mod)
COc1ccc(Br)cc1CNC(=O)c1ccc2nc(C(C)C)oc2c1	none (no result: KDM4E inh, HttQ103 aggreg, ALDH1A1 block, HTT cytoprotect, HPGD block)
Cc1cc(C)cc(NC(=O)c2cc(S(=O)(=O)N3CCCCCC3)cn2C)c1	none (no result: KDM4E inh, HttQ103 aggreg, ALDH1A1 block, HTT cytoprotect, HPGD block)
CCOc1ccc(NC(=O)CN2CCN(CC(=O)Nc3ccc4c(c3)OCO4)CC2)cc1	ALDH1A1 block inconclusive
CCOC(=O)c1c(NC(=O)COC(=O)CNC(=O)c2ccco2)sc(C)c1C	LMNA splice mod inconclusive
Cc1cccc(-n2c(C)cc(/C=C3\C(=N)N4N=C(CC(C)C)SC4=NC3=O)c2C)c1	KDM4E inh inconclusive, ALDH1A1 block inconclusive, HPGD block inconclusive
Cc1c(C(=O)N2CCN(CCc3ccccc3)CC2)oc2ccccc12	ALDH1A1 block 14.1µM
COC(=O)C(C)n1cnc2c(nnn2Cc2ccc(Cl)cc2)c1=O (stereo unspecified)	HTT cytoprotect inconclusive, HPGD block 28.2µM
O=C(O/N=C1\CCS(=O)(=O)c2sccc21)c1ccccc1	ALDH1A1 block 13µM
Cc1ccc(N/C=C(\C2OC(=O)c3ccccc32)[N+](=O)[O-])c(C)c1 (stereo unspecified)	ALDH1A1 block 3.55µM (no result: LMNA splice mod, HPGD block)
CN(C)Cc1c(O)ccc2ccccc12	KDM4E inh inconclusive (no result: ALDH1A1 block, LMNA splice mod, HPGD block)
COC(=O)c1c(NC(=O)c2ccco2)sc(C(=O)N2CCCC2)c1C	ALDH1A1 block 14.1µM, HPGD block 17.8µM
O=C(COc1ccc([N+](=O)[O-])cc1)Nc1ccc(C(=O)NCc2cccnc2)cc1	HttQ103 aggreg 3.5µM
CCCC1Nc2ccc(C(=O)O)cc2C2C=CCC12 (stereo unspecified)	ALDH1A1 block inconclusive, LMNA splice mod inconclusive, HPGD block inconclusive
Cc1ccc(-c2noc(CN3CCN(c4ccccc4F)CC3)n2)cc1	ALDH1A1 block 11µM
CC1CCCN(S(=O)(=O)c2ccc(S(=O)(=O)NC(C)c3cccs3)cc2)C1 (stereo unspecified)	ALDH1A1 block 38µM, LMNA splice mod inconclusive
Nc1cccc(OCc2nc(N)nc(N)c2-c2ccc(Cl)cc2)c1	none (no result: KDM4E inh, HttQ103 aggreg, LMNA splice mod)
CCCCC1=CC2=C(OC(C)=O)C(=O)C(C)(OC(=O)C3CCCC3)C(=O)C2=CO1 (stereo unspecified)	none (no result: HttQ103 aggreg, LMNA splice mod)
CCOc1cccc(-c2nnc3n2N=C(c2cc(OC)ccc2OC)CS3)c1	ALDH1A1 block 28µM, LMNA splice mod inconclusive, HPGD block 25µM
O=C(c1cc2nc(-c3ccc(F)cc3)cc(C(F)(F)F)n2n1)N1CCCCC1c1cccnc1 (stereo unspecified)	KDM4E inh inconclusive, HttQ103 aggreg 8.9µM, ALDH1A1 block 14µM, LMNA splice mod inconclusive (no result: HPGD block)
CC(C)c1cc(C(=O)NNC(=S)NCc2ccco2)c(O)c(C(C)C)c1	HttQ103 aggreg inconclusive, ALDH1A1 block 22µM, LMNA splice mod inconclusive, HPGD block inconclusive
Fc1ccc(CSc2nc3ncc(Br)cc3[nH]2)cc1	HPGD block 0.63µM
COc1ccc(-n2c(SCc3ccc([N+](=O)[O-])cc3)nnc2-c2ccccc2)cc1	LMNA splice mod inconclusive, HPGD block inconclusive
CC(=O)Nc1ccc(C2C(C)CCC3C(=O)N4C(CCC(C)[C@@H]4c4ccc(NC(C)=O)cc4)C(=O)N32)cc1 (stereo partly specified)	none (no result: KDM4E inh, HttQ103 aggreg, LMNA splice mod, HPGD block)
O=C1CCCC2=C1C(c1cccs1)Nc1ccc3ncccc3c12 (stereo unspecified)	KDM4E inh inconclusive, ALDH1A1 block inconclusive, HPGD block inconclusive
S=c1[nH]nc(-c2ccc(Br)cc2)n1Cc1ccco1	ALDH1A1 block inconclusive, HPGD block 25µM
O=C(CN1C(=O)c2ccccc2C1=O)NCCc1c[nH]c2ccccc12	none (no result: HTT cytoprotect)
Cc1ccc(-n2c(-c3ccncc3)n[nH]c2=S)cc1	none (no result: LMNA splice mod, HPGD block)
COc1ccc(C(=O)CN2CCN(c3ccc(F)cc3)CC2)cc1OC	ALDH1A1 block 13µM
COc1ccc(Cl)cc1NC(=O)C(OC)c1ccccc1 (stereo unspecified)	ALDH1A1 block 1.58µM (no result: LMNA splice mod, HPGD block)
Cc1onc(-c2ccccc2)c1C(=O)Nc1sc2c(c1C#N)CCC2	HttQ103 aggreg inconclusive, ALDH1A1 block inconclusive, LMNA splice mod inconclusive, HPGD block inconclusive
CCc1cc(=O)oc2cc(C)c(CN3CCCC3)c(O)c12	KDM4E inh 25.1µM, ALDH1A1 block inconclusive (no result: HPGD block)
COc1cc(OC)c(OC)cc1CN1CCN(c2ccc(F)cc2)CC1	KDM4E inh inconclusive (no result: ALDH1A1 block, LMNA splice mod, HPGD block)
CCCOc1ccc(NC(=O)OC2CCN(C)CC2)cc1	none (no result: HTT cytoprotect)
CCCC(C)C(=O)OCC(=O)Nc1ccc(Br)cc1 (stereo unspecified)	ALDH1A1 block 11µM (no result: LMNA splice mod, HPGD block)
CC(NC(=O)c1ccccc1NC(=O)c1ccncc1)c1ccccc1 (stereo unspecified)	ALDH1A1 block 28.2µM (no result: LMNA splice mod, HPGD block)
CCOC(=O)c1ccc2c(c1)C1C=CCC1C(C(=O)O)N2 (stereo unspecified)	KDM4E inh inconclusive, ALDH1A1 block 18µM, HPGD block 16µM
O=C(Cc1cccs1)N1CCC(c2nc3c(nnn3Cc3ccccc3)c(=O)[nH]2)CC1	ALDH1A1 block inconclusive, HPGD block 4.5µM
CCc1ccccc1NC(=O)c1noc(C(C)C)c1[N+](=O)[O-]	HttQ103 aggreg 7.08µM (no result: LMNA splice mod, HPGD block)
CCCCOc1ccc(-c2c(C#N)c(N)nc(SCC(N)=O)c2C#N)cc1	KDM4E inh inconclusive, ALDH1A1 block inconclusive, HPGD block 28µM
C#CCOCCOCCOCCNc1nc(N2CCN(C(=O)[C@H](CCCCN)n3cc([C@@H](N)C(C)CC)nn3)CC2)nc(N2CCN(C(=O)[C@H](CCCCN)n3cc([C@@H](N)CO)nn3)CC2)n1 (stereo partly specified)	KDM4E inh 20µM, ALDH1A1 block inconclusive (no result: LMNA splice mod, HPGD block)
O=C(c1ccco1)N1CCN(c2nc3ccc(Cl)cc3s2)CC1	none (no result: KDM4E inh, HttQ103 aggreg, ALDH1A1 block, HTT cytoprotect, HPGD block)
